These results are taken from PubChem BioAssay AID743315 (Broad Institute, 2014).

Measured potencies and affinities stand elsewhere. The source made the active and inactive calls.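 Rule for the calls: active = cell killing, with a fitted active concentration at or below twice the top valid dose tested; inconclusive = flat curve with moderate cell loss, or an unreliable fit; inactive = effect in the rising direction, plus the rest.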

A short description of this experiment: loss of HEK293T viability via ATP – cell-based, plate reader, dry powder, set 10, cytotoxicity control, dose response (AID 743315). As to conditions: CellTiter-Glo ATP luminescence, 72 h; series mostly up to 26 µM. On the technique in general: Cellular ATP, detected with luciferase, serves as a proxy for viable cell number.
Take `COc1cccc(OCCn2c(=S)[nH]c3ccccc32)c1`: the call was inactive.

On to `Cc1ccc(C(C)C)c(OCCn2c(=S)[nH]c3c(Cl)cccc32)c1`, for which the call was inactive.

For `CCOc1ccc(OCCn2c(=S)[nH]c3ccccc32)cc1`, the compound was classed as inactive.

`Cc1ccc(C(C)C)c(OCCn2c(=S)[nH]c3c(F)cccc32)c1`: the outcome was inactive.

Take `CC(C)(C)c1ccccc1OCCn1c(=S)[nH]c2ccccc21`: the outcome was inactive.

Regarding `Cc1ccc(C(C)C)c(OCCn2c(=S)[nH]c3ccc(F)cc32)c1`, the outcome was inactive.

`Cc1ccc(C(C)C)c(OCCn2c(=S)[nH]c3cccc(F)c32)c1`: the result was inactive.

Consider `CC(C)(C)c1ccc(OCCn2c(=S)[nH]c3ccccc32)cc1`, for which the result was inactive.

With `Cc1cccc(OCCn2c(=S)[nH]c3cc(F)ccc32)c1`, the call was inactive.

With `Cc1cccc(OCCn2c(=S)[nH]c3ccc(C(F)(F)F)cc32)c1`, the result was inactive.

`S=c1[nH]c2ccccc2n1CCOc1ccc(Cl)cc1`: the call was inactive.

Consider `Cc1ccc(C(C)C)c(OCCn2c(=S)[nH]c3cccc(Cl)c32)c1`, for which the compound was classed as inactive.

As to `Cc1ccc(OCCn2cnc3ccccc32)c(C(C)C)c1`, the outcome was inactive.

For `Fc1ccccc1OCCn1c(=S)[nH]c2ccccc21`, the call was inactive.

In the case of `Cc1ccccc1OCCn1c(=S)[nH]c2ccccc21`, the compound was called inactive.

`COc1ccccc1OCCn1c(=S)[nH]c2ccccc21`: the compound was called inactive.

Turning to `CC(C)c1ccccc1OCCn1c(=S)[nH]c2ccccc21`, the outcome was inactive.

With `S=c1[nH]c2cccc(Cl)c2n1CCOc1ccccc1`, the outcome was inactive.

Regarding `Cc1cccc(OCCn2c(=S)[nH]c3c(F)cccc32)c1`, the compound was classed as inactive.

On to `Cc1cccc(OCCn2c(=S)[nH]c3ccccc32)c1C`, for which the compound was classed as inactive.

`Fc1ccc2[nH]c(=S)n(CCOc3ccccc3)c2c1`: the result was inactive.

In the case of `Cc1ccc(C(C)C)c(OCCn2c(=S)[nH]c3cc(F)ccc32)c1`, the result was inactive.

On to `Cc1ccc(C(C)C)c(OCCn2c(=S)[nH]c3ccc(Cl)cc32)c1`, for which the result was inactive.

As to `Fc1ccc2c(c1)[nH]c(=S)n2CCOc1ccccc1`, the result was inactive.
